Data on 39 molecules can be found in PubChem BioAssay (NCATS).

Inconclusive results are not listed. A number with no mark means an inactive call. The source made the active and inactive calls. Calls follow the shape of the dose curve; as a rule, active = well fitted inhibition curve with a large enough effect; inconclusive = small, poorly fitted or top-dose-only effect; inactive = flat fitted curve, though single readings scatter. Where a SMILES comes first, the peptide text is derived from it. Bridges are numbered along the chain shown (N, C = ends). [ ]: non-standard residue; d: D form. The star is where a group is joined. X2 = CC[C@H](C)CCCCC(=O)*; Dab = NCC[C@H](N)C(=O)O
% is scaled to controls: 0 for no effect and ±100 for the full control effect; potency is read from the fitted curve at half-maximal effect.

This test in a line: P-glycoprotein substrates identified in KB-8-5-11 adenocarcinoma cell line, qHTS therapeutic library screen (AID 1346987). Also: nearly all actives have a fitted effect of over 65% in size. Conditions: KB-8-5-11 (P-gp overexpressing) viability, CellTiter-Glo, 72 h; series mostly up to 44.5 µM; activity change, negative = cytotoxicity: at the top concentration. The essentials:
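Compounds are pinned in dose-response onto KB-8-5-11 cells (500 cells/well, colchicine-free medium) and left 72 h at 37 degree C. CellTiter-Glo luminescence then yields AC50 values.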
For the molecule `C=C1/C(=C/C=C2\CCC[C@]3(C)[C@@H]([C@@H](C)OCCC(O)(CC)CC)CC[C@@H]23)C[C@@H](O)C[C@@H]1O`, the “activity change, negative = cytotoxicity” value is -17.5%.

`O=C(NCCCN1CCC2(CC1)OCc1ccccc12)[C@H]1CCCN1Cc1ccccc1`: the “activity change, negative = cytotoxicity” value was -10.9%.

Consider `CCn1c(=O)c(-c2ccc(Cl)cc2Cl)cc2cnc(Nc3ccc(N4CCNCC4)c(F)c3)nc21`, for which the Potency was 20.6 µM (active).

Take `NCCCC[C@H](NC(=O)[C@@H]1CCCN1C(=O)[C@@H]1CSSC[C@H](NC(=O)CNC(=O)CNC(=O)CN)C(=O)N[C@@H](Cc2ccc(O)cc2)C(=O)N[C@@H](Cc2ccccc2)C(=O)N[C@@H](CCC(N)=O)C(=O)N[C@@H](CC(N)=O)C(=O)N1)C(=O)NCC(N)=O` (H-GGGCYFQNCPKG-NH2; disulfide 4-9): the “activity change, negative = cytotoxicity” value is -10.6%.

`CC(=O)OC[C@]12[C@H](OC(C)=O)[C@H](OC(=O)c3ccccc3)[C@@H]3[C@@H](OC(C)=O)[C@]1(OC3(C)C)[C@H](C)C[C@H](OC(C)=O)[C@@H]2OC(=O)c1ccccc1`: the “activity change, negative = cytotoxicity” value was -5.28% [at 17.3 µM].

With `Cn1nnnc1SCC1=C(C(=O)O)N2C(=O)[C@@H](NC(=O)[C@H](OC=O)c3ccccc3)[C@H]2SC1`, the “activity change, negative = cytotoxicity” value is 6.2%.

On to `CC[C@H](C)CCCCC(=O)N[C@@H](CCN)C(=O)N[C@H](C(=O)N[C@@H](CCN)C(=O)N[C@H]1CCNC(=O)[C@H]([C@@H](C)O)NC(=O)[C@H](CCN)NC(=O)[C@H](CCN)NC(=O)[C@H](CC(C)C)NC(=O)[C@@H](CC(C)C)NC(=O)[C@H](CCN)NC1=O)[C@@H](C)O` (X2-[Dab]T[Dab][Dab][Dab][dL]L[Dab][Dab]T; lactam 4-C), for which the “activity change, negative = cytotoxicity” value is 14.9%.

For `CCCCCCCC/C=C\CCCCCCCC(=O)OC[C@@H](O)[C@H]1OC[C@H](O)[C@H]1O`, the “activity change, negative = cytotoxicity” value is 6.97%.

Take `O=C(O)c1cc2ccccc2c(Cc2c(O)c(C(=O)O)cc3ccccc23)c1O`: the “activity change, negative = cytotoxicity” value is -0.0258%.

As to `COc1cc2nc(C3CC3)nc(N3CCN(c4ccccc4OC)CC3)c2cc1OC`, the Potency was 20.6 µM (active).

`CCC[C@@]1(CCc2ccccc2)CC(O)=C([C@H](CC)c2cccc(NS(=O)(=O)c3ccc(C(F)(F)F)cn3)c2)C(=O)O1`: the “activity change, negative = cytotoxicity” value is -1.6%.

For the molecule `CC(=O)O[C@@H]1CC2C(C)(C)C(=O)C=C[C@]2(C)C2CC[C@@]3(C)[C@H](c4ccoc4)OC(=O)[C@H]4O[C@]43[C@@]21C` (some centres undefined), the “activity change, negative = cytotoxicity” value is -9.07% [at 17.3 µM].

As to `COc1ccc(NC(=O)c2ccc(C(=N)N(C)C)cc2)c(C(=O)Nc2ccc(Cl)cn2)c1`, the “activity change, negative = cytotoxicity” value was -11.6%.

For the molecule `CCOc1nc(NC(=O)Cc2cc(OC)ccc2OC)cc(N)c1C#N`, the “activity change, negative = cytotoxicity” value is -16.3%.

`Cc1cc2c(N3CCCC3)nc(N3CCCC3)nc2n1C`: the “activity change, negative = cytotoxicity” value was -13.7%.

Consider `C[C@@H](NC(=O)C(=O)c1c[nH]c2ccc([N+](=O)[O-])cc12)c1ccccc1`, for which the “activity change, negative = cytotoxicity” value is -8.17%.

For the molecule `C1CNCCN1`, the “activity change, negative = cytotoxicity” value was 7.53%.

For `Cc1cc(Nc2ccccc2C(=O)O)ccc1Cl`, the “activity change, negative = cytotoxicity” value was 1.76%.

Consider `CN(C)CCOC(C)(c1ccccc1)c1ccc(Cl)cc1` (centres undefined), for which the Potency was 16.4 µM (active).

With `Cc1cnn(-c2ccccc2)c1NC(=O)COCc1ccccc1`, the “activity change, negative = cytotoxicity” value is -13.2%.

`CC(C)c1noc(C2CCN(c3ncnc(Nc4ccc(S(C)(=O)=O)cc4F)c3[N+](=O)[O-])CC2)n1`: the “activity change, negative = cytotoxicity” value was -22%.

For the molecule `Cc1cc(NC(=O)NCCN2CCC(O)(Cc3ccccc3)CC2)c2ccccc2n1`, the molecule was classed as inactive.

Turning to `CC(=O)O[C@@H]1[C@@H](O)[C@H](O[C@@H]2[C@@H](O)[C@@H](O)[C@H](O[C@H]3[C@H](O[C@H]4[C@H](O[C@H]5CC[C@@]6(C)C(CC[C@]7(C)C6CC=C6[C@@H]8CC(C)(C)CC[C@]8(C(=O)O)CC[C@]67C)[C@]5(C)CO)O[C@H](CO)[C@@H](O)[C@@H]4O)OC[C@@H](O)[C@@H]3O)O[C@H]2C)OC[C@H]1O` (some centres undefined), the activity change, negative = cytotoxicity is 7.23% [at 9.29 µM].

With `C#CCCCn1cc(-c2cccc3c2N[C@H](C)CC(=O)N3)cn1`, the Potency was 1.46 µM (active).

As to `NS(=O)(=O)c1ccc(N2CCN(CC[C@@H]3OCCc4ccccc43)CC2)cc1`, the “activity change, negative = cytotoxicity” value is -11.5%.

Take `C=CCC1=C[C@]2(OC)[C@H](C)[C@@H](c3ccc4c(c3)OCO4)O[C@]2(OC)CC1=O`: the “activity change, negative = cytotoxicity” value is -18.8%.

Regarding `CCC(=O)OCC(=O)[C@@]1(OC(=O)CC)[C@@H](C)C[C@H]2[C@@H]3CCC4=CC(=O)C=C[C@]4(C)[C@@]3(Cl)[C@@H](O)C[C@@]21C`, the “activity change, negative = cytotoxicity” value was -15.9%.

Consider `O=P(O)(O)C(O)(Cc1cnc2ccccn12)P(=O)(O)O`, for which the “activity change, negative = cytotoxicity” value was -6.97%.

In the case of `CC(C)(O)C(=O)N1CCN(c2ccc(C(F)(F)F)c(C3=C(c4c[nH]c5ccccc45)C(=O)NC3=O)c2)CC1`, the result was inactive.

As to `CC[C@H]1CN(c2nc(N)c(C(N)=O)nc2Cl)CCN1C1CCN(Cc2ccc(Cl)cc2)CC1`, the “activity change, negative = cytotoxicity” value is -25.6%.

On to `OC1(CN2CCC(COc3noc4cccc(O[C@@H]5CCOC5)c34)CC2)CCOCC1`, for which the “activity change, negative = cytotoxicity” value was -21.5%.

Consider `O=C(c1ccc(OC(F)F)c(C#Cc2ccccn2)c1)N1Cc2cccnc2C1`, for which the “activity change, negative = cytotoxicity” value was -13.9%.

For the molecule `COc1ccc(CNc2nc(N(CCO)CCO)nc3c2ncn3C(C)C)cc1`, the Potency is 5.8 µM (active).

With `Cc1ccccc1C(C(=O)NC1CCCCC1)N(C(=O)Cn1cnc2ccccc21)c1cccc(F)c1` (centres undefined), the Potency was 23.1 µM (active).

Turning to `COC[C@H](c1ccc(C(F)(F)F)cc1)N1CCN(C2(C)CCN(C(=O)c3c(C)ncnc3C)CC2)C[C@H]1C`, the “activity change, negative = cytotoxicity” value is -7.33%.

As for `NS(=O)(=O)c1ccc(NC(=O)Nc2ccc(F)cc2)cc1`, the “activity change, negative = cytotoxicity” value was -0.748%.

For the molecule `COc1ccccc1C(=O)Nc1cc2c(cc1N1CCCC1)n(C)c(=O)n2C`, the Potency was 18.4 µM (active).

As to `Cc1sc2c(c1C)C(c1ccc(Cl)cc1)=N[C@H](CC(=O)NCCCCNC(=O)COc1cccc3c1C(=O)N([C@H]1CCC(=O)NC1=O)C3=O)c1nnc(C)n1-2`, the result was inactive.

As to `O=C(Nc1ccc(N2C(=O)[C@@H]3[C@H](C2=O)[C@@H]2C=C[C@H]3C2)c(Cl)c1)c1ccccn1`, the “activity change, negative = cytotoxicity” value was -35.5%.
